A selection: hits, their analogues and other compounds. The true share with any hit is near 28%.
hDAT+cocaine: changed human dopamine transporter uptake under cocaine IC80 | Q01959 | LLC-PK1 hDAT cells, [14C]-dopamine uptake with cocaine IC80; actives deviate in either direction | B-score at 10 µM | 1.3% of 110,000 active | AID 449768;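 active means Z score or B-score, a plate-position-corrected score, falls beyond the plate's 99.7% confidence bounds, in either direction; inactive means both scores lie inside the 99.7% bounds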
CYP2C9 act: activators of human CYP2C9 | P11712 | recombinant CYP2C9, luciferin-H conversion, luminescence; active compounds read high; factor 1 = untreated enzyme, 0 = blocked | activation factor at 5 µM | 1.4% of 96,000 active | AID 1024;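 active means activation factor of 2 or more for CYP2C9 at a 5 µM dose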
CYP2C19 act: cytochrome P450 2C19 (human) activation; P33261; AID 1025; recombinant CYP2C19, luciferin-H EGE luminescence; active compounds read high; 0 = fully inhibited enzyme, 1 = untreated enzyme; 96,000 tested, under 10 active; activation factor at 5 µM;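 active means activation factor of at least 2 at 5 µM in the primary screen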
CYP2C19 inh: inhibitors of human CYP2C19 | CYP2C19 Supersomes, luciferin-H EGE luminescence, 30 min | 21% of 96,000 active | P33261 | inhibition, % at 5 µM;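 active means CYP2C19 inhibition above a set limit at 5 µM in the primary screen, cut at about 50% in these data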
CYP2C9 inh: blocks human cytochrome P450 2C9; inhibition, % at 5 µM; CYP2C9 Supersomes, luciferin-H conversion, luminescence; AID 777; 20% of 96,000 active; P11712;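 active means blocking of liver enzyme CYP2C9 beyond about 50% at 5 µM, limit read from the data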
D1 mod: allosterically modulates the human D1 dopamine receptor. P21728. HEK293 D1, CRE-luciferase, dopamine EC30 potentiation; actives deviate in either direction. B-score at 10 µM. 5.9% of 58,000 active. AID 641;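 active means luminescence count or its row- and column-corrected plate score outside the 99.7% band of the plate's sample wells, on either side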
Target sequence (P21728 whole entry, looked up): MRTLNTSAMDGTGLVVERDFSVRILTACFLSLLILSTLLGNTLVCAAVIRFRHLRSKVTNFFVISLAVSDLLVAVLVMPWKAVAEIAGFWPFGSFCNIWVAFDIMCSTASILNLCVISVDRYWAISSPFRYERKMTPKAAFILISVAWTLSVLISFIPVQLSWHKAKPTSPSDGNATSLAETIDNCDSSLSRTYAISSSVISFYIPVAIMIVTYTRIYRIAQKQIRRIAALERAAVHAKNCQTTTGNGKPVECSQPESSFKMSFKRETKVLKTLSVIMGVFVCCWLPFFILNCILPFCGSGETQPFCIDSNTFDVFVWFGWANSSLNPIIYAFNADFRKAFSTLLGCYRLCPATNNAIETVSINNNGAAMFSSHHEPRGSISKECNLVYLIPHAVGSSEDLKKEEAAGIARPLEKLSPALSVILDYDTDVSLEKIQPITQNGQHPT
Each line names hits and unclear results; the compound was inactive in the other large screens.

CCc1ccc(N2CCCn3c2nc2c3c(=O)n(CCN3CCOCC3)c(=O)n2C)cc1	none (no result: hDAT+cocaine)
CCOC(=O)c1ccc(NC(=O)c2cc3ccccc3o2)cc1	none
N#Cc1c(/N=C/C=C/c2ccccc2)sc2c1CCCC2	none (no result: D1 mod)
CCCOc1ccc(N)cc1N	none (no result: hDAT+cocaine)
Cc1cccc(-c2nc(NCCCN3CCOCC3)c3ccccc3n2)c1	CYP2C19 inh 60.0, CYP2C9 inh 84.5 (no result: D1 mod)
Cc1cc(C)cc(Nc2ncc3c(n2)CCCC3=O)c1	D1 mod -5
Cc1cc(C(=O)Nc2cccc(C(=O)O)c2)c(C)o1	none (no result: D1 mod)
CC(=O)C1=C(C)NC(SCC(=O)c2ccccc2)=C(C#N)C1CC(C)C (stereo not given)	CYP2C9 inh 59.0
CC(CC(=O)Nc1nncs1)c1ccccc1 (stereo not given)	none (no result: CYP2C9 act, CYP2C19 act, CYP2C19 inh, CYP2C9 inh, D1 mod)
CC(=O)N(c1ccc2oc(=O)sc2c1)S(=O)(=O)c1ccccc1	CYP2C19 inh 64.7 (no result: D1 mod)
Cc1ccc(C)c(S(=O)(=O)N2CCC(c3nc4c(nnn4Cc4ccc(F)cc4)c(=O)[nH]3)CC2)c1	CYP2C9 inh 94
O=C(O)C[C@H]1c2ccccc2S(=O)(=O)N1c1ccccc1	none (no result: CYP2C9 act, CYP2C19 act, CYP2C19 inh, CYP2C9 inh, D1 mod)
CCCc1nn(-c2cc(Cl)ccc2OC)c2c1C(=O)CC(C)(C)C2	CYP2C19 inh 63, CYP2C9 inh 66 (no result: D1 mod)
O=C(NCC1CCC(C(=O)O)CC1)c1cccnc1 (stereo not given)	none
Cc1ccc(C2(C)NC(=O)N(Cc3c(C)noc3C)C2=O)cc1 (stereo not given)	CYP2C19 inh 53
COc1ccc(-n2c(=O)cc(N3CC(C)OC(C)C3)[nH]c2=O)cc1 (stereo not given)	none
Cc1nnc(SCc2ccccc2C#N)n1-c1ccccc1	none
O=C(Nc1nc2ccc(S(=O)(=O)N3CCCCC3)cc2s1)c1ccncc1	CYP2C19 inh 86.2, CYP2C9 inh 84.5
COc1ccc(/C=N/N=C2/NC(=O)C(c3ccccc3)(c3ccccc3)S2)cc1	CYP2C9 inh 82 (no result: D1 mod)
c1ccc(CNCC2COc3ccccc3O2)cc1 (stereo not given)	none (no result: CYP2C9 act, CYP2C19 act, CYP2C19 inh, CYP2C9 inh, D1 mod)
O=C(CSc1nnc(-c2ccc(F)cc2)o1)Nc1ccc(S(=O)(=O)N2CCCC2)cc1	none
O=S1(=O)N=C(Nc2ccc(O)c(CN3CCCCC3)c2)c2ccccc21	none (no result: D1 mod)
O=C(CN1CCN(S(=O)(=O)c2ccc(Br)cc2)CC1)Nc1ccccc1F	CYP2C19 inh 83.9
Cc1cc2c(cc(C(=O)N3CCC(C(=O)NC4CCCC4)CC3)n2Cc2c(F)cccc2Cl)o1	none (no result: CYP2C9 act, CYP2C19 act, CYP2C19 inh, CYP2C9 inh, D1 mod)
CCCn1nnc(NC(=O)Cc2ccccc2)n1	none (no result: D1 mod)
O=C(CCCCCN1C(=O)c2ccccc2C1=O)Nc1ccc(S(=O)(=O)N2CCCCC2)cc1	CYP2C9 inh 83.4 (no result: D1 mod)
CCOC(=O)C1CCN(C(=O)c2ccc(SC)cc2OC)CC1	CYP2C19 inh 99
CCN(CC)S(=O)(=O)c1ccc(OC(C)C)nc1	CYP2C19 inh 79.2
c1cncc(-c2nn3c(-c4ccncc4)nnc3s2)c1	none (no result: hDAT+cocaine, CYP2C9 act, CYP2C19 act, CYP2C19 inh, CYP2C9 inh)
c1ccc(CSc2nnnn2-c2ccc3c(c2)OCCO3)nc1	CYP2C19 inh 90
O=C(Nc1cccc(C(F)(F)F)c1)c1n[nH]c(Cn2cncn2)n1	CYP2C9 inh 51.4 (no result: D1 mod)
O=C(CCn1ccc2ccccc21)Nc1ccc(N2CCOCC2)cc1	CYP2C19 inh 55
c1cncc(CNc2ccc3c(c2)OCO3)c1	CYP2C19 inh 88.6, CYP2C9 inh 83.2 (no result: D1 mod)
Cc1ccc(C(C#N)c2ccc(C(=O)c3ccc(F)cc3)cc2)cc1 (stereo not given)	CYP2C9 inh 59.7 (no result: D1 mod)
COCCNC(=O)CC(c1ccccc1)c1ccccc1	CYP2C19 inh 52.0 (no result: D1 mod)
COC(=O)c1nnc(-c2ccccc2)nc1OC	none (no result: D1 mod)
Cc1nc(SCC(=O)N(C)C2CCCCC2)[nH]c(=O)c1Cc1ccccc1	CYP2C19 inh 59.8, CYP2C9 inh 69.0 (no result: D1 mod)
COc1ccc(CCNC(=O)NC2CCCCC2)cc1OC	CYP2C19 inh 81.6
CCCCNC(=O)C(=O)NC(C)CCc1ccccc1 (stereo not given)	none (no result: hDAT+cocaine, D1 mod)
CC(Sc1ccc(Cl)cc1)C(=O)Nc1ccccc1C(=O)N1CCOCC1 (stereo not given)	none (no result: D1 mod)
O=C(CN(c1ccc(F)cc1)S(=O)(=O)c1ccc2c(c1)OCCO2)Nc1cccnc1	CYP2C19 inh 92, CYP2C9 inh 99 (no result: D1 mod)
O=C(Nc1cc(C(F)(F)F)ccc1N1CCOCC1)c1ccco1	none
O=C(CN1C(=O)C2C3C=CC(C3)C2C1=O)NCc1ccco1 (stereo not given)	none (no result: CYP2C9 act, CYP2C19 act, CYP2C19 inh, CYP2C9 inh, D1 mod)
CCOC(=O)c1sc(NC(=O)CSc2nnnn2-c2ccc(C)cc2C)nc1C	none (no result: hDAT+cocaine)
O=C(Nc1ccccc1)O/N=C/c1ccncc1	CYP2C19 inh 69.8, CYP2C9 inh 59.7 (no result: D1 mod)
O=C(CN1CCCCCC1)N1c2ccccc2C=Cc2ccccc21	CYP2C19 inh 51 (no result: D1 mod)
C=CCSc1nnc(-c2cccnc2)o1	none
CCc1ccccc1N1C(=O)C2CC=CCC2C1=O (stereo not given)	none
O=C1NC(c2ccccc2)(C(F)(F)F)SC2=CCCCCN12 (stereo not given)	none (no result: CYP2C9 act, CYP2C19 act, CYP2C19 inh, CYP2C9 inh)
COc1ccccc1NCC(O)Cn1c2ccccc2c2ccccc21 (stereo not given)	CYP2C19 inh 68.6, CYP2C9 inh 76.8 (no result: D1 mod)
O=C(CCSc1nnc(-c2ccncc2)o1)Nc1ccccc1Cl	CYP2C19 inh 86.8, CYP2C9 inh 61.3 (no result: D1 mod)
COc1ccc(OC)c(S(=O)(=O)Nc2cc(OC)c(Cl)cc2OC)c1	CYP2C19 inh 57, CYP2C9 inh 56
Cc1ccccc1NS(=O)(=O)c1cc(C(=O)Nc2ccccc2-c2ccccc2)ccc1Cl	CYP2C9 inh 84.3 (no result: D1 mod)
COC(=O)c1cc(OC)c(OC)cc1NC(=S)N1CCN(Cc2ccccc2)CC1	CYP2C19 inh 100 (no result: hDAT+cocaine, D1 mod)
CCOC(=O)C(NC(C)=O)(Nc1ccc(S(=O)(=O)Nc2cc(C)on2)cc1)C(F)(F)F (stereo not given)	none (no result: CYP2C9 act, CYP2C19 act, CYP2C19 inh, CYP2C9 inh, D1 mod)
O=C(Nc1ccccc1)c1n[nH]c(Cn2cncn2)n1	none (no result: D1 mod)
COc1ccc2c(c1OC)C(=O)OC2C1c2c(cc3c(c2OC)OCO3)CCN1C (stereo not given)	CYP2C19 inh 89, CYP2C9 inh 89
Cc1nn(C)c(Oc2cccc(Cl)c2)c1C(=O)Nc1ccc(F)cc1	none (no result: D1 mod)
Cc1ccccc1C(O)c1ccncc1 (stereo not given)	CYP2C19 inh 67.5, CYP2C9 inh 74.2 (no result: D1 mod)
COc1cccc(CN2CCN(S(=O)(=O)c3ccc(Br)cc3)CC2)c1	CYP2C19 inh 86.4, CYP2C9 inh 61.0 (no result: D1 mod)
CCN(CC)S(=O)(=O)c1ccc(NC(=O)CSc2cccc[n+]2[O-])cc1	none (no result: D1 mod)
Cc1ccc(S(=O)(=O)Nc2nc3ccc(S(=O)(=O)N4CCCC4)cc3s2)cc1	CYP2C9 inh 98.0
COc1cccc(CNc2ccc(Br)cn2)c1O	none (no result: D1 mod)
COCCNC(=O)C(c1ccccc1C)N(C(=O)Cn1nnc2ccccc21)c1cccnc1 (stereo not given)	none (no result: CYP2C9 act, CYP2C19 act, CYP2C19 inh, CYP2C9 inh, D1 mod)
Cc1[nH]c2ccc(F)cc2c(=O)c1SC(F)(F)C(F)F	none
CSC1=C(C#N)C(c2ccccc2Cl)C(C(C)=O)=C(C)N1 (stereo not given)	none (no result: CYP2C9 act, CYP2C19 act, CYP2C19 inh, CYP2C9 inh, D1 mod)
Cc1ccc(NC(=O)c2ccccc2)cc1OC(=O)c1ccccc1	none (no result: D1 mod)

Screening data deposited in PubChem BioAssay by several laboratories.
